Measurements as given in PubChem BioAssay AID1159580 (chemical genetic matrix, 2015).
“And” between values parts separate entries of the source, which are not always exact repeats. Equal entries are not always repeated. The campaign covered roughly 5,500 compounds. About 2,000 (36%) were called active. Inconclusive results (about 18%) are left out. Cut-off read from the data, not from the text of the source: active = normalized growth mostly below about 0.91 (no sharp cut-off); inconclusive = no clear call, values can overlap the other calls; inactive = mostly above about 0.92. The list shows a part of the results.

Experiment: chemical genetic growth profiling, strain panel (AID 1159580);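 note: tested at 20 µM; growth read once vehicle control cultures reached saturation at 30 °C; 1 = growth at the plate median or of vehicle wells; lower values mean less growth of the strain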
Conditions: growth OD

Measured: normalized growth

CO[C@H]1[C@H](O)[C@@H](O[C@H]2CC[C@]3(C=O)C4CC[C@]5(C)[C@@H](C6=CC(=O)OC6)CC[C@]5(O)C4CC[C@@H]3C2)O[C@@H](C)[C@@H]1O (some centres not stated)
inactive: S. cerevisiae deletion strains, locus YAL013W, strain DEP1, active compounds read low 0.982 | S. cerevisiae deletion strains, locus YBR021W, strain FUR4, active compounds read low 1.01 | S. cerevisiae deletion strains, locus YBR229C, strain ROT2, active compounds read low 0.959 | S. cerevisiae deletion strains, locus YCL029C, strain bik1, active compounds read low 0.993 | S. cerevisiae deletion strains, locus YDL035C, strain GPR1, active compounds read low 0.986 | S. cerevisiae deletion strains, locus YDL074C, strain BRE1, active compounds read low 1.01 | S. cerevisiae deletion strains, locus YDL101C, strain DUN1, active compounds read low 0.973 | S. cerevisiae deletion strains, locus YDL134C, strain PPH21, active compounds read low 0.986 | S. cerevisiae deletion strains, locus YDL185W, strain tfp1, active compounds read low 0.989 | S. cerevisiae deletion strains, locus YDL192W, strain arf1, active compounds read low 0.99 | S. cerevisiae deletion strains, locus YDR101C, strain arx1, active compounds read low 1 | S. cerevisiae deletion strains, locus YDR150W, strain NUM1, active compounds read low 0.966 | S. cerevisiae deletion strains, locus YDR162C, strain NBP2, active compounds read low 0.978 | S. cerevisiae deletion strains, locus YDR318W, strain mcm21, active compounds read low 1.01 | S. cerevisiae deletion strains, locus YDR388W, active compounds read low 0.999 | S. cerevisiae deletion strains, locus YDR502C, strain sam2, active compounds read low 0.992 | S. cerevisiae deletion strains, locus YEL061C, strain CIN8, active compounds read low 0.984 | S. cerevisiae deletion strains, locus YER110C, active compounds read low 0.973 | S. cerevisiae deletion strains, locus YER155C, strain BEM2, active compounds read low 0.997 | S. cerevisiae deletion strains, locus YER167W, strain BCK2, active compounds read low 0.995 | S. cerevisiae deletion strains, locus YGL078C, strain dbp3, active compounds read low 0.986 | S. cerevisiae deletion strains, locus YGL086W, strain mad1, active compounds read low 0.989 | S. cerevisiae deletion strains, locus YGL248W, strain PDE1, active compounds read low 0.973 | S. cerevisiae deletion strains, locus YGR078C, strain PAC10, active compounds read low 1 | S. cerevisiae deletion strains, locus YGR135W, strain pre9, active compounds read low 1 | S. cerevisiae deletion strains, locus YGR229C, strain SMI1, active compounds read low 0.996 | S. cerevisiae deletion strains, locus YGR252W, strain gcn5, active compounds read low 0.999 | S. cerevisiae deletion strains, locus YHR030C, strain SLT2, active compounds read low 0.987 and 0.975 | S. cerevisiae deletion strains, locus YHR079C, strain IRE1 (second series), active compounds read low 0.99 | S. cerevisiae deletion strains, locus YHR079C, strain IRE1, active compounds read low 0.965 | S. cerevisiae deletion strains, locus YHR094C, strain hxt1, active compounds read low 0.988 | S. cerevisiae deletion strains, locus YHR129C, strain ARP1, active compounds read low 0.996 | S. cerevisiae deletion strains, locus YHR200W, strain rpn10, active compounds read low 0.999 | S. cerevisiae deletion strains, locus YIL066C, strain RNR3, active compounds read low 0.968 | S. cerevisiae deletion strains, locus YIL073C, strain SPO22, active compounds read low 0.994 | S. cerevisiae deletion strains, locus YIL125W, strain kgd1, active compounds read low 0.98 | S. cerevisiae deletion strains, locus YIR030C, strain dcg1, active compounds read low 0.982 | S. cerevisiae deletion strains, locus YJL095W, strain BCK1, active compounds read low 1.04 and 0.973 | S. cerevisiae deletion strains, locus YJL134W, strain LCB3, active compounds read low 0.981 | S. cerevisiae deletion strains, locus YJL168C, strain set2, active compounds read low 0.992 | S. cerevisiae deletion strains, locus YJL187C, strain SWE1 (second series), active compounds read low 0.99 | S. cerevisiae deletion strains, locus YJR043C, strain POL32, active compounds read low 1.01 | S. cerevisiae deletion strains, locus YJR066W, strain TOR1, active compounds read low 0.972 | S. cerevisiae deletion strains, locus YJR075W, strain HOC1, active compounds read low 0.998 | S. cerevisiae deletion strains, locus YKL009W, strain mrt4, active compounds read low 0.943 | S. cerevisiae deletion strains, locus YKL068W, active compounds read low 0.994 | S. cerevisiae deletion strains, locus YKL085W, strain MDH1 (second series), active compounds read low 0.98 | S. cerevisiae deletion strains, locus YKL085W, strain MDH1, active compounds read low 0.98 | S. cerevisiae deletion strains, locus YKL190W, strain CNB1, active compounds read low 0.991 | S. cerevisiae deletion strains, locus YKR001C, strain vps1, active compounds read low 0.993 | S. cerevisiae deletion strains, locus YLR039C, strain RIC1, active compounds read low 0.969 | S. cerevisiae deletion strains, locus YLR058C, strain SHM2, active compounds read low 0.965 | S. cerevisiae deletion strains, locus YLR102C, strain apc9, active compounds read low 0.994 | S. cerevisiae deletion strains, locus YLR113W, strain HOG1, active compounds read low 0.975 | S. cerevisiae deletion strains, locus YLR262C, strain YPT6, active compounds read low 0.972 | S. cerevisiae deletion strains, locus YLR268W, strain sec22, active compounds read low 1.05 | S. cerevisiae deletion strains, locus YLR330W, strain CHS5, active compounds read low 0.982 | S. cerevisiae deletion strains, locus YLR342W, strain FKS1 (second series), active compounds read low 0.998 | S. cerevisiae deletion strains, locus YLR371W, strain rom2, active compounds read low 0.979 | S. cerevisiae deletion strains, locus YLR418C, strain cdc73, active compounds read low 1 | S. cerevisiae deletion strains, locus YML016C, strain PPZ1, active compounds read low 0.987 | S. cerevisiae deletion strains, locus YML032C, strain rad52, active compounds read low 1.01 | S. cerevisiae deletion strains, locus YML124C, strain tub3, active compounds read low 0.989 | S. cerevisiae deletion strains, locus YMR078C, strain ctf18, active compounds read low 0.993 | S. cerevisiae deletion strains, locus YMR223W, strain ubp8, active compounds read low 0.977 | S. cerevisiae deletion strains, locus YMR263W, strain SAP30, active compounds read low 0.987 | S. cerevisiae deletion strains, locus YMR307W, strain GAS1, active compounds read low 0.981 | S. cerevisiae deletion strains, locus YNL067W, strain RPL9B, active compounds read low 1.01 | S. cerevisiae deletion strains, locus YNL128W, strain TEP1, active compounds read low 0.969 | S. cerevisiae deletion strains, locus YNL153C, strain GIM3, active compounds read low 0.994 | S. cerevisiae deletion strains, locus YNL183C, strain NPR1, active compounds read low 0.903 | S. cerevisiae deletion strains, locus YNL233W, strain BNI4, active compounds read low 0.999 | S. cerevisiae deletion strains, locus YNL250W, strain rad50, active compounds read low 0.969 | S. cerevisiae deletion strains, locus YNL271C, strain bni1, active compounds read low 1 | S. cerevisiae deletion strains, locus YNL298W, strain CLA4, active compounds read low 0.992 | S. cerevisiae deletion strains, locus YNL307C, strain MCK1, active compounds read low 0.993 | S. cerevisiae deletion strains, locus YNL322C, strain KRE1, active compounds read low 0.989 | S. cerevisiae deletion strains, locus YNR052C, strain pop2, active compounds read low 1.01 | S. cerevisiae deletion strains, locus YOL006C, strain TOP1, active compounds read low 1.01 | S. cerevisiae deletion strains, locus YOL012C, strain htz1 0.939 | S. cerevisiae deletion strains, locus YOL147C, strain pex11, active compounds read low 0.998 | S. cerevisiae deletion strains, locus YOR061W, strain CKA2, active compounds read low 0.968 | S. cerevisiae deletion strains, locus YOR069W, strain VPS5, active compounds read low 0.988 | S. cerevisiae deletion strains, locus YOR136W, strain idh2, active compounds read low 0.986 | S. cerevisiae deletion strains, locus YOR144C, strain elg1, active compounds read low 0.998 | S. cerevisiae deletion strains, locus YOR184W, strain ser1, active compounds read low 0.981 | S. cerevisiae deletion strains, locus YOR231W, strain MKK1, active compounds read low 0.957 | S. cerevisiae deletion strains, locus YOR316C, strain cot1, active compounds read low 0.985 | S. cerevisiae deletion strains, locus YPL055C, strain LGE1, active compounds read low 0.979 | S. cerevisiae deletion strains, locus YPL241C, strain CIN2, active compounds read low 0.992 | S. cerevisiae deletion strains, locus YPL256C, strain CLN2, active compounds read low 0.948 | S. cerevisiae deletion strains, locus YPR119W, strain clb2, active compounds read low 0.989 | S. cerevisiae deletion strains, locus YPR141C, strain kar3, active compounds read low 0.983 | S. cerevisiae deletion strains, locus YPR163C, strain tif3, active compounds read low 1 | S. cerevisiae deletion strains, locus YPR167C, strain met16, active compounds read low 0.992 | S. cerevisiae deletion strains, strain wtn01, active compounds read low 0.996 | S. cerevisiae strains, strain wild type, active compounds read low 0.978
